# Reference: ChEMBL document CHEMBL1961873, “Compounds: GSK PKIS; Assays: Nanosyn kinase panel” (2012)
# Columns and labels:
# [1] = target: Tyrosine-protein kinase CSK (Homo sapiens) (UniProt P41240); conditions: at 1 µM;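 further: each value is an averaged inhibition reading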
# [2] = target: T1, Discoidin domain-containing receptor 2 (Homo sapiens) (UniProt Q16832); conditions: at 0.1 µM
# T1 sequence (whole entry): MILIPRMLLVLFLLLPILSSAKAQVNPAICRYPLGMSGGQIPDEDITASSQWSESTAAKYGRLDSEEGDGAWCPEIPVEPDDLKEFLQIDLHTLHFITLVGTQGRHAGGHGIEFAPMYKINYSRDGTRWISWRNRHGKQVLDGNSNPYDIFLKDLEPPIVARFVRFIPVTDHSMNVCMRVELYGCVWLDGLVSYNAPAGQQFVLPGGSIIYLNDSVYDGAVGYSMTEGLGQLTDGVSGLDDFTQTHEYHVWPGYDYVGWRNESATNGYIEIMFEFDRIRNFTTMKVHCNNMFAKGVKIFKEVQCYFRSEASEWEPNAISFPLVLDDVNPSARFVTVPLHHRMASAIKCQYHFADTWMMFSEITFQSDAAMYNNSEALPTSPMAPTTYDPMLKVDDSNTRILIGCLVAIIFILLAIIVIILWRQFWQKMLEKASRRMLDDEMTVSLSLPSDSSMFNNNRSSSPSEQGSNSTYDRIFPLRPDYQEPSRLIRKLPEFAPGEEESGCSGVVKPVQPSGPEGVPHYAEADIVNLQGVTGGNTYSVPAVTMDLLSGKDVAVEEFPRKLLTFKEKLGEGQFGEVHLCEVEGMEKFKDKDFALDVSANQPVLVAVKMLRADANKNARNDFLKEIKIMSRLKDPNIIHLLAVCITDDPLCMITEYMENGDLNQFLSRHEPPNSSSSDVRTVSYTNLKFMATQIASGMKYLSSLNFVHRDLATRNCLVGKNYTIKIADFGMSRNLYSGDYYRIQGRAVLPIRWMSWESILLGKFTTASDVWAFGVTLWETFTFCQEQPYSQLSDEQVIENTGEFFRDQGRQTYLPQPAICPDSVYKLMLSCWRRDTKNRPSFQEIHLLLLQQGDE
# [3] = target: T1, Discoidin domain-containing receptor 2 (Homo sapiens); conditions: at 1 µM
# [4] = target: Epidermal growth factor receptor (Homo sapiens) (UniProt P00533); conditions: at 0.1 µM
# [5] = target: Epidermal growth factor receptor (Homo sapiens) (UniProt P00533); conditions: at 1 µM
# [6] = test system: Epidermal growth factor receptor (Homo sapiens), P00533 [L858R]; conditions: at 0.1 µM
# Epidermal growth factor receptor (Homo sapiens), P00533 [L858R], sequence (P00533 whole entry L858R): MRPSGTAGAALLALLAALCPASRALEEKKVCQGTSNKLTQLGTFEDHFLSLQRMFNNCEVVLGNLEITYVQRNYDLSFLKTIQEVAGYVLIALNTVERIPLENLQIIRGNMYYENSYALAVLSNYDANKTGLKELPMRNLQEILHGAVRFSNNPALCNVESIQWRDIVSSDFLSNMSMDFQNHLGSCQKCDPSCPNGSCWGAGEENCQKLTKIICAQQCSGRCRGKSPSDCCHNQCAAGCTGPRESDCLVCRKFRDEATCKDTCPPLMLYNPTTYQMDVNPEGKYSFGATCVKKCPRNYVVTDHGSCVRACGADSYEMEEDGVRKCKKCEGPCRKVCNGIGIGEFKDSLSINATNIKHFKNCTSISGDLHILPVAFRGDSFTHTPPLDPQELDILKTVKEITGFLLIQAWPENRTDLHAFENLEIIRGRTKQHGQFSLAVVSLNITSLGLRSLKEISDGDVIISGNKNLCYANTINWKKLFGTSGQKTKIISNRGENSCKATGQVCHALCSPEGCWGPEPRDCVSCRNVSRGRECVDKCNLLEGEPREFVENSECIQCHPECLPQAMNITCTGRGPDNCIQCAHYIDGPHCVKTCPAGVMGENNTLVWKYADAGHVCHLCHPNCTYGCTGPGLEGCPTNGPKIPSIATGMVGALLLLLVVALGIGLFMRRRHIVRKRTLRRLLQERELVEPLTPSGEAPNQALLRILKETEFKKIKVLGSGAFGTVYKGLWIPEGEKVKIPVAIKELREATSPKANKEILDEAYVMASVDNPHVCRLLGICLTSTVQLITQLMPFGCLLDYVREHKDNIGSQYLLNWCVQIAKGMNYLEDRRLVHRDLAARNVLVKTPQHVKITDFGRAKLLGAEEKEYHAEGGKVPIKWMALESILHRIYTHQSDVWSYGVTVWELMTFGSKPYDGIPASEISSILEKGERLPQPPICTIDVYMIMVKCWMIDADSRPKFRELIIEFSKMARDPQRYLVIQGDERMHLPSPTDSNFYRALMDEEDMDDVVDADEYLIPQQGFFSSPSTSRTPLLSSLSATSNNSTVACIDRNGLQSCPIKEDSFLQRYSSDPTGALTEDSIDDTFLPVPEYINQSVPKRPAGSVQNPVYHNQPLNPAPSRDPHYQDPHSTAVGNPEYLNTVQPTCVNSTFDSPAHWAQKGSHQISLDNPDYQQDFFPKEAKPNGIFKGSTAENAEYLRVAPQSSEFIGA
# [7] = test system: Epidermal growth factor receptor (Homo sapiens), P00533 [L858R]; conditions: at 1 µM
# [8] = test system: Epidermal growth factor receptor (Homo sapiens), P00533 [L861Q]; conditions: at 0.1 µM
# Epidermal growth factor receptor (Homo sapiens), P00533 [L861Q], sequence (P00533 whole entry L861Q): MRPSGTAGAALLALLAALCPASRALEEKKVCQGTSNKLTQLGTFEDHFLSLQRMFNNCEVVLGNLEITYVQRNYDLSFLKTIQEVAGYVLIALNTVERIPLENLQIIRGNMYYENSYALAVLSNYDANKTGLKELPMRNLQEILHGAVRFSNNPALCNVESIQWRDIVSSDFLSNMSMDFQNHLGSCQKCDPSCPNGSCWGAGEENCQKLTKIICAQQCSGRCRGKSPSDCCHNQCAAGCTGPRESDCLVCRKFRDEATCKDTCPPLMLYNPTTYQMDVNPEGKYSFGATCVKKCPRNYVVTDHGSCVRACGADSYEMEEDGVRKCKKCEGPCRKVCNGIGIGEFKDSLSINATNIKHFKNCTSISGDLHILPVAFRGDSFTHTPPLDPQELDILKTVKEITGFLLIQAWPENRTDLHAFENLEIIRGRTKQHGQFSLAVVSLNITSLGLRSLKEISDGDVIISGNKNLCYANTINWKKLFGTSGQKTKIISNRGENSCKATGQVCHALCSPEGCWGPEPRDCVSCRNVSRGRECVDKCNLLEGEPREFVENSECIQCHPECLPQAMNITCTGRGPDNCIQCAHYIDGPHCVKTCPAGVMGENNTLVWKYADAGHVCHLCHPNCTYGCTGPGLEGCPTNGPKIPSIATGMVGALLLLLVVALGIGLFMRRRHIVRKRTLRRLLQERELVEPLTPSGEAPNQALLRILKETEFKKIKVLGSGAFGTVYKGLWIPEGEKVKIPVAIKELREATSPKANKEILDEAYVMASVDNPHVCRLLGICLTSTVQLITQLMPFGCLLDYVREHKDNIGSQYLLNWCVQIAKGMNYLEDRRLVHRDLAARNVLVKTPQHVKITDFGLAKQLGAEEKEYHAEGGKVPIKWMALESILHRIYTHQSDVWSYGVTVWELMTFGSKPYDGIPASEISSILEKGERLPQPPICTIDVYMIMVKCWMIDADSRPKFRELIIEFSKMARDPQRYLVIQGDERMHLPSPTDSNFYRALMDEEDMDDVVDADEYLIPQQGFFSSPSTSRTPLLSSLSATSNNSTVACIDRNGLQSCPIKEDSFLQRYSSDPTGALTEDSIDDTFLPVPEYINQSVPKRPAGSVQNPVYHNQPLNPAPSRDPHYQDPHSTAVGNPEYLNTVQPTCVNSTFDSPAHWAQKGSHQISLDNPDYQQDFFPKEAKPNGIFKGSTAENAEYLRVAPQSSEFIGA
# [9] = test system: Epidermal growth factor receptor (Homo sapiens), P00533 [L861Q]; conditions: at 1 µM
# [10] = test system: Epidermal growth factor receptor (Homo sapiens), P00533 [T790M]; conditions: at 0.1 µM
# Epidermal growth factor receptor (Homo sapiens), P00533 [T790M], sequence (P00533 whole entry T790M): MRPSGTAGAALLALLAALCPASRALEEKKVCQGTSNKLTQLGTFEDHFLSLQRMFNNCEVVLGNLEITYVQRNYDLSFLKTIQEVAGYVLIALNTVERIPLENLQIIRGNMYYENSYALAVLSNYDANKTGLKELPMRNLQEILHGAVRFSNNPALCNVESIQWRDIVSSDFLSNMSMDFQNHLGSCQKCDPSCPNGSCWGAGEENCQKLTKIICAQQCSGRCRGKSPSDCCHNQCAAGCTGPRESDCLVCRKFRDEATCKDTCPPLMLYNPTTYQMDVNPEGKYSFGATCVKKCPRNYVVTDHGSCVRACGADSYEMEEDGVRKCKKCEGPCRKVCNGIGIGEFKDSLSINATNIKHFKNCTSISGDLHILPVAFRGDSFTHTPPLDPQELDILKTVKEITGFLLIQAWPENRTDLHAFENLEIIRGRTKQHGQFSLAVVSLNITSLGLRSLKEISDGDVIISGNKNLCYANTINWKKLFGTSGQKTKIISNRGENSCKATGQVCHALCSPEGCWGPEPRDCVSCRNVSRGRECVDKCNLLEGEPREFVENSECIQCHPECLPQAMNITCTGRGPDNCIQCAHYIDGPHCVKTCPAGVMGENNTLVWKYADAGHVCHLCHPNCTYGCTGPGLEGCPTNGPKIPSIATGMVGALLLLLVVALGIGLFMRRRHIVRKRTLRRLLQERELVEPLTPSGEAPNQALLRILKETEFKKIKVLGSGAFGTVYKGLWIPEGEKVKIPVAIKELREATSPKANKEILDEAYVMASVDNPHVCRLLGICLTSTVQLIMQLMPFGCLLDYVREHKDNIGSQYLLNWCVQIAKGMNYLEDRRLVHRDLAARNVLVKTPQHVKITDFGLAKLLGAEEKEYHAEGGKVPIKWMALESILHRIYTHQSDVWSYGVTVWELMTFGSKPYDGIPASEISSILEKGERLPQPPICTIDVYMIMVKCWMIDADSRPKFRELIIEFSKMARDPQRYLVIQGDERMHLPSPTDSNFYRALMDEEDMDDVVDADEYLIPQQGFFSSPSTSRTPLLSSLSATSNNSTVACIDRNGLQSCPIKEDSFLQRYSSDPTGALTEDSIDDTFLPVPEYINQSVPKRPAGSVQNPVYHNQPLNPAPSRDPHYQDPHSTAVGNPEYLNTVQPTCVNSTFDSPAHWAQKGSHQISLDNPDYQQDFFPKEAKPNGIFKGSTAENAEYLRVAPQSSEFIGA
# [11] = test system: Epidermal growth factor receptor (Homo sapiens), P00533 [T790M]; conditions: at 1 µM
# [12] = test system: Epidermal growth factor receptor (Homo sapiens), P00533 [L858R,T790M]; conditions: at 0.1 µM
# [13] = test system: Epidermal growth factor receptor (Homo sapiens), P00533 [L858R,T790M]; conditions: at 1 µM
# [14] = target: Ephrin type-A receptor 2 (Homo sapiens) (UniProt P29317); conditions: at 0.1 µM
# [15] = target: Ephrin type-A receptor 2 (Homo sapiens) (UniProt P29317); conditions: at 1 µM
# [16] = target: T2, Ephrin type-A receptor 3 (Homo sapiens) (UniProt P29320); conditions: at 0.1 µM
# T2 sequence (whole entry): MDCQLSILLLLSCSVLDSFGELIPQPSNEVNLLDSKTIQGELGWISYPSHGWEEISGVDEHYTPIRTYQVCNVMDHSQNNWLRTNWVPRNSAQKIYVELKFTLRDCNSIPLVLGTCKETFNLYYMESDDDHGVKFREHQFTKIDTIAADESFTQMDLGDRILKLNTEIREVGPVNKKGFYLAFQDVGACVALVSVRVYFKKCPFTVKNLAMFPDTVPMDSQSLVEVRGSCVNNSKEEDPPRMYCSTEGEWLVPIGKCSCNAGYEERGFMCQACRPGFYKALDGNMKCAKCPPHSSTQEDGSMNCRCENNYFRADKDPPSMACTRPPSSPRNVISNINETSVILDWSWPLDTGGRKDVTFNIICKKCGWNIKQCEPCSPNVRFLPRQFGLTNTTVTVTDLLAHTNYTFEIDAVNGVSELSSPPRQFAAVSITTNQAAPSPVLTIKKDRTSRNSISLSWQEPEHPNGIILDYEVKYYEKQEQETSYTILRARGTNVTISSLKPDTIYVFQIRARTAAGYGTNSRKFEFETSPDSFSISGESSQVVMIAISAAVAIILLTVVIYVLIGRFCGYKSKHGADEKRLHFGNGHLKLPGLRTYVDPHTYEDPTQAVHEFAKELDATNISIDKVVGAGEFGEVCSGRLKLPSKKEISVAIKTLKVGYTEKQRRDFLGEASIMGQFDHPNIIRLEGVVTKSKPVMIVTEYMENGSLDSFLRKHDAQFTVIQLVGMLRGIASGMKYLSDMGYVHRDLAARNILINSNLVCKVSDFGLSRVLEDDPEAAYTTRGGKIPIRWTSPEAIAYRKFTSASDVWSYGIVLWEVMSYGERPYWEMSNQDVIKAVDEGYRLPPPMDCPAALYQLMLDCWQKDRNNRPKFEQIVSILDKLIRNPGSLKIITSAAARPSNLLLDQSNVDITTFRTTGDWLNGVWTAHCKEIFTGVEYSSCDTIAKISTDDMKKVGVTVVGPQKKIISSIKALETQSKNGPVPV
# [17] = target: T2, Ephrin type-A receptor 3 (Homo sapiens); conditions: at 1 µM
# [18] = target: Ephrin type-A receptor 4 (Homo sapiens) (UniProt P54764); conditions: at 0.1 µM
# Ephrin type-A receptor 4 (Homo sapiens), sequence (P54764 whole entry): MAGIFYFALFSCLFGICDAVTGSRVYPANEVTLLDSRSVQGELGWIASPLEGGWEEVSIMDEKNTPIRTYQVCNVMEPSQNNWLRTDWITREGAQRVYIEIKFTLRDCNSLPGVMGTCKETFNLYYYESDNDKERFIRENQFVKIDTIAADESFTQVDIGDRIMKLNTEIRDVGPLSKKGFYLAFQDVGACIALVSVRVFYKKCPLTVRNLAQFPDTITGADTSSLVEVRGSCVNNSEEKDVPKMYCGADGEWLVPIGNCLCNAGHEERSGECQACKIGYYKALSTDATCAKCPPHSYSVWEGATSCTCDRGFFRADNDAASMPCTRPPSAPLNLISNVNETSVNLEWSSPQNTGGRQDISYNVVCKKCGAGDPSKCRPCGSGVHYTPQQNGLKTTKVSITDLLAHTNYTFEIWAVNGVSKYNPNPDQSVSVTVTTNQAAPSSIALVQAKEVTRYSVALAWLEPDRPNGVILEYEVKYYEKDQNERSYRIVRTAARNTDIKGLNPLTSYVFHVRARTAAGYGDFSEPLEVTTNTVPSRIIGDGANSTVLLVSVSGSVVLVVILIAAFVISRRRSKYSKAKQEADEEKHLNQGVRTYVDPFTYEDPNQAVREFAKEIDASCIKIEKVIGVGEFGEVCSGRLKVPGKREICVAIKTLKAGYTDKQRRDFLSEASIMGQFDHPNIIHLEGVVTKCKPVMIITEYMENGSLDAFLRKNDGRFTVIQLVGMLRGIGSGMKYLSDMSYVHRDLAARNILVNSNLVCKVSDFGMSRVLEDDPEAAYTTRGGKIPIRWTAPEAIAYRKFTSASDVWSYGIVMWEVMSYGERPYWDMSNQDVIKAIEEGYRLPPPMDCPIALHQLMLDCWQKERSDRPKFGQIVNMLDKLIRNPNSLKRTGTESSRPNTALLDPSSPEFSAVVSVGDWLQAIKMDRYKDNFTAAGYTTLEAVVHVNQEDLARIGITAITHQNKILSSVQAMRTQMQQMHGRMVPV
# [19] = target: Ephrin type-A receptor 4 (Homo sapiens) (UniProt P54764); conditions: at 1 µM
# [20] = target: T3, Ephrin type-B receptor 2 (Homo sapiens) (UniProt P29323); conditions: at 0.1 µM;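 further: reported as mean inhibition of EPHB2, from the GSK PKIS dataset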
# T3 sequence (whole entry): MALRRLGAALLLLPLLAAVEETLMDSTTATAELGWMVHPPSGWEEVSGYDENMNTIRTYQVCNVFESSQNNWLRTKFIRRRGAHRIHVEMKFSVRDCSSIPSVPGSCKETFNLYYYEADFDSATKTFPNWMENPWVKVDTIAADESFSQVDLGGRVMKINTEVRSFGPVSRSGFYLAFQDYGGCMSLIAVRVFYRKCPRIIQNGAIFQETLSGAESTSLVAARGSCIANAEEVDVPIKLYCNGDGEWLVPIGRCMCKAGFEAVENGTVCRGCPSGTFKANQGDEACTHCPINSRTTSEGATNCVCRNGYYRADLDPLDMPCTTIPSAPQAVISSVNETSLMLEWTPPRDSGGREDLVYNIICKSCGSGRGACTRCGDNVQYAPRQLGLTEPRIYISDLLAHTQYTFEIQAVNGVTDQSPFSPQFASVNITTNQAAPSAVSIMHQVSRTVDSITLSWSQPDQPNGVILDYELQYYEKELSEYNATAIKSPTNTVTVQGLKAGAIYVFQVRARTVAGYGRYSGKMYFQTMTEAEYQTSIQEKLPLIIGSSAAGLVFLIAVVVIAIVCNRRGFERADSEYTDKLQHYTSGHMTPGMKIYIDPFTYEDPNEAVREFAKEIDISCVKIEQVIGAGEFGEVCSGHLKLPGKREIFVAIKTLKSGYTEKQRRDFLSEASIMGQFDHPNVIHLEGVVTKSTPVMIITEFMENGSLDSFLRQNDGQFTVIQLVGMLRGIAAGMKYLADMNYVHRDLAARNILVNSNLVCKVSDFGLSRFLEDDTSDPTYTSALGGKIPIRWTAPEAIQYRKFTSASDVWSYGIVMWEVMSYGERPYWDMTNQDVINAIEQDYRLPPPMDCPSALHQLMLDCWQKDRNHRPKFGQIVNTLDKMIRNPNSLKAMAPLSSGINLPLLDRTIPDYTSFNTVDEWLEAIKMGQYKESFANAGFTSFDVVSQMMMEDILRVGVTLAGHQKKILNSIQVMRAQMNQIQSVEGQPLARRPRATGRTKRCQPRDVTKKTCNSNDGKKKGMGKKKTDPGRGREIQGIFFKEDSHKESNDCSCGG
# Tyrosine-protein kinase CSK (Homo sapiens), sequence (P41240 2-450 limits assumed): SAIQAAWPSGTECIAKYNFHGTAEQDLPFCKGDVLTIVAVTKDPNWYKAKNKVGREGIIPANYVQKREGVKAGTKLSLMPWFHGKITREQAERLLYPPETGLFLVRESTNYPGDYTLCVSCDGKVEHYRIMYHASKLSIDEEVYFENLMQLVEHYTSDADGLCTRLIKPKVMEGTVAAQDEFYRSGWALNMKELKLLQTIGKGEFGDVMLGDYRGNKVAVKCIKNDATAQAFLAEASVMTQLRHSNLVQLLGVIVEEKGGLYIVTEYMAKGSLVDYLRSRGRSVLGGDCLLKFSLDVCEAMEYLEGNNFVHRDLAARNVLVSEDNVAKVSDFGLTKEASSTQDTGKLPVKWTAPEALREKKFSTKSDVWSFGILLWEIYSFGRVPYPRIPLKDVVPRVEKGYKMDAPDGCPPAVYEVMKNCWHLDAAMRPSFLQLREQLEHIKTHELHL
Compound,inhibition [1] [%],inhibition [2] [%],inhibition [3] [%],inhibition [4] [%],inhibition [5] [%],inhibition [6] [%],inhibition [7] [%],inhibition [8] [%],inhibition [9] [%],inhibition [10] [%],inhibition [11] [%],inhibition [12] [%],inhibition [13] [%],inhibition [14] [%],inhibition [15] [%],inhibition [16] [%],inhibition [17] [%],inhibition [18] [%],inhibition [19] [%],inhibition [20] [%]
NS(=O)(=O)c1cccc(-c2cc3ccncc3cc2OCc2ccccc2)c1,4.74,1.4,6.85,-0.75,3.23,4.24,6.99,4.79,3.2,2.32,1.71,1.48,0.67,1.97,1.53,2.7,3.87,8.09,5.03,4.23
CN(c1ccc(NC(=O)Nc2ccc(OC(F)(F)F)cc2)cc1)c1ccnc(Nc2cccc(S(N)(=O)=O)c2)n1,29.4,53.2,88.6,-0.6,3.21,1.4,3.36,1.14,5.92,1.81,1.56,2.59,2.24,3.48,35.4,5.58,18.3,9.59,59.8,10.9
OCc1ccc(-c2nc(-c3ccccn3)c(-c3ccc4c(c3)OCO4)[nH]2)cc1,3.94,2.68,4.73,3.69,6.33,3.45,1.89,3.49,-0.4,2.68,0.84,3.54,0.26,2.78,2.31,6.06,6.97,9.84,7.48,12.2
FC(F)(F)c1ccc(-c2nn3ncccc3c2-c2ccnc(Nc3ccc4c(c3)OCCO4)n2)cc1,6.46,8.59,24.9,6.78,19.2,5.78,40.1,4.86,27.6,0.49,7.94,0.49,10.3,4.63,3.45,0.34,2.49,1.05,21.2,3.69
CN(C)C(=O)O[C@@H]1CN[C@@H](C#Cc2cc3ncnc(Nc4ccc(OCc5cccc(F)c5)c(Cl)c4)c3s2)C1,-1.42,1.79,3.36,,,,,,,,,,,-0.17,1.05,5.64,1.99,1.85,-8.34,0.71
COc1cccc(-n2ncc3c(N/N=C/c4ccc(C)cc4)ncnc32)c1,8.35,0.39,2.37,3.01,4.71,2.45,11.7,1.42,6.09,0.91,2.25,1.79,2.55,2.45,1.1,3.28,3.46,7.44,11.3,6.77
